{"source": "PubChem BioAssay AID1159580", "about": "(chemical genetic matrix, 2015)", "experiment": "chemical genetic growth profiling, strain panel (AID 1159580);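 also: tested at 20 µM; growth read once vehicle control cultures reached saturation at 30 °C; 1 = growth at the plate median or of vehicle wells; lower values mean less growth of the strain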", "conditions": "S. cerevisiae deletion strains, growth OD", "note": "Among all 5,500 compounds or so, about 2,000 (36%) were called active. About 18% were inconclusive and are not listed. Some of the results follow. Unmarked numbers belong to inactive results. Rule as the data show it: active = normalized growth mostly below about 0.91 (no sharp cut-off); inconclusive = no clear call, values can overlap the other calls; inactive = mostly above about 0.92."}
{"smiles": "O=C(O)C1CN(CCCP(=O)(O)O)CCN1", "note": "(centres undefined)", "values": [{"measurement": "normalized growth", "setting": "locus YAL040C, strain CLN3, active compounds read low", "value": 0.977}, {"measurement": "normalized growth", "setting": "locus YCL061C, strain MRC1 (second series), active compounds read low", "value": 0.994}, {"measurement": "normalized growth", "setting": "locus YDR363W, strain ESC2, active compounds read low", "value": 0.965}, {"measurement": "normalized growth", "setting": "locus YER002W, strain NOP16, active compounds read low", "value": 0.975}, {"measurement": "normalized growth", "setting": "locus YGR078C, strain PAC10, active compounds read low", "value": 0.966}, {"measurement": "normalized growth", "setting": "locus YGR229C, strain SMI1, active compounds read low", "value": 0.967}, {"measurement": "normalized growth", "setting": "locus YJR075W, strain HOC1, active compounds read low", "value": 0.987}, {"measurement": "normalized growth", "setting": "locus YNL128W, strain TEP1, active compounds read low", "value": 1.02}, {"measurement": "normalized growth", "setting": "locus YNL175C, strain NOP13, active compounds read low", "value": 0.974}, {"measurement": "normalized growth", "setting": "locus YNL197C, strain WHI3, active compounds read low", "value": 0.99}, {"measurement": "normalized growth", "setting": "locus YNL224C, strain SQS1, active compounds read low", "value": 0.991}, {"measurement": "normalized growth", "setting": "locus YOR083W, strain WHI5 (second series), active compounds read low", "value": 1.04}, {"measurement": "normalized growth", "setting": "locus YPL055C, strain LGE1, active compounds read low", "value": 0.951}, {"measurement": "normalized growth", "setting": "locus YPL241C, strain CIN2, active compounds read low", "value": 0.984}]}
{"smiles": "COc1ccc(-c2cc(=O)c3c(OC)c(OC)c(OC)c(OC)c3o2)cc1", "values": [{"measurement": "normalized growth", "setting": "locus YAL021C, strain ccr4, active compounds read low", "value": 0.996}, {"measurement": "normalized growth", "setting": "locus YAL026C, strain drs2, active compounds read low", "value": "0.846 (active)"}, {"measurement": "normalized growth", "setting": "locus YAL030W, strain snc1, active compounds read low", "value": 0.959}, {"measurement": "normalized growth", "setting": "locus YBL061C, strain skt5, active compounds read low", "value": "0.792 (active)"}, {"measurement": "normalized growth", "setting": "locus YBR009C, strain hhf1, active compounds read low", "value": 0.91}, {"measurement": "normalized growth", "setting": "locus YBR023C, strain chs3, active compounds read low", "value": "0.848 (active)"}, {"measurement": "normalized growth", "setting": "locus YBR171W, strain sec66, active compounds read low", "value": 0.961}, {"measurement": "normalized growth", "setting": "locus YBR231C, strain swc5, active compounds read low", "value": "0.795 (active)"}, {"measurement": "normalized growth", "setting": "locus YBR279W, strain paf1, active compounds read low", "value": 0.942}, {"measurement": "normalized growth", "setting": "locus YCL011C, strain gbp2, active compounds read low", "value": "0.907 (active)"}, {"measurement": "normalized growth", "setting": "locus YCL016C, strain dcc1, active compounds read low", "value": "0.911 (active)"}, {"measurement": "normalized growth", "setting": "locus YCL061C, strain MRC1, active compounds read low", "value": "0.918 (active)"}, {"measurement": "normalized growth", "setting": "locus YCL069W, strain vba3, active compounds read low", "value": 0.934}, {"measurement": "normalized growth", "setting": "locus YCR088W, strain abp1, active compounds read low", "value": 0.937}, {"measurement": "normalized growth", "setting": "locus YDL005C, strain med2, active compounds read low", "value": 0.985}, {"measurement": "normalized growth", "setting": "locus YDL040C, strain nat1, active compounds read low", "value": 0.975}, {"measurement": "normalized growth", "setting": "locus YDR001C, strain nth1, active compounds read low", "value": 0.959}, {"measurement": "normalized growth", "setting": "locus YDR069C, strain doa4, active compounds read low", "value": 0.981}, {"measurement": "normalized growth", "setting": "locus YDR137W, strain rgp1, active compounds read low", "value": "0.705 (active)"}, {"measurement": "normalized growth", "setting": "locus YDR159W, strain sac3, active compounds read low", "value": 0.931}, {"measurement": "normalized growth", "setting": "locus YDR195W, strain ref2", "value": 1.05}, {"measurement": "normalized growth", "setting": "locus YDR297W, strain sur2, active compounds read low", "value": 0.954}, {"measurement": "normalized growth", "setting": "locus YDR334W, strain swr1, active compounds read low", "value": 0.938}, {"measurement": "normalized growth", "setting": "locus YDR335W, strain msn5, active compounds read low", "value": "0.915 (active)"}, {"measurement": "normalized growth", "setting": "locus YDR392W, strain spt3, active compounds read low", "value": "0.248 (active)"}, {"measurement": "normalized growth", "setting": "locus YEL003W, strain gim4, active compounds read low", "value": 0.964}, {"measurement": "normalized growth", "setting": "locus YEL037C, strain rad23, active compounds read low", "value": 0.99}, {"measurement": "normalized growth", "setting": "locus YEL061C, strain CIN8 (second series), active compounds read low", "value": "0.874 (active)"}, {"measurement": "normalized growth", "setting": "locus YER015W, strain faa2, active compounds read low", "value": "0.912 (active)"}, {"measurement": "normalized growth", "setting": "locus YER016W, strain bim1, active compounds read low", "value": "0.898 (active)"}, {"measurement": "normalized growth", "setting": "locus YER111C, strain swi4, active compounds read low", "value": 0.978}, {"measurement": "normalized growth", "setting": "locus YER155C, strain BEM2 (second series), active compounds read low", "value": "0.51 (active)"}, {"measurement": "normalized growth", "setting": "locus YFR010W, strain ubp6, active compounds read low", "value": 0.967}, {"measurement": "normalized growth", "setting": "locus YGL167C, strain pmr1, active compounds read low", "value": 0.972}, {"measurement": "normalized growth", "setting": "locus YGL173C, strain kem1, active compounds read low", "value": 0.913}, {"measurement": "normalized growth", "setting": "locus YGL227W, strain vid30, active compounds read low", "value": "0.87 (active)"}, {"measurement": "normalized growth", "setting": "locus YGL240W, strain doc1, active compounds read low", "value": "0.84 (active)"}, {"measurement": "normalized growth", "setting": "locus YGL253W, strain hxk2, active compounds read low", "value": "0.792 (active)"}, {"measurement": "normalized growth", "setting": "locus YHR013C, strain ard1, active compounds read low", "value": 0.887}, {"measurement": "normalized growth", "setting": "locus YHR027C, strain rpn1, active compounds read low", "value": 0.974}, {"measurement": "normalized growth", "setting": "locus YHR030C, strain SLT2, active compounds read low", "value": 1.02}, {"measurement": "normalized growth", "setting": "locus YHR079C, strain IRE1, active compounds read low", "value": 1.02}, {"measurement": "normalized growth", "setting": "locus YHR142W, strain chs7, active compounds read low", "value": "0.54 (active)"}, {"measurement": "normalized growth", "setting": "locus YJL092W, strain hpr5, active compounds read low", "value": 0.946}, {"measurement": "normalized growth", "setting": "locus YJL095W, strain BCK1 (second series), active compounds read low", "value": "0.899 (active)"}, {"measurement": "normalized growth", "setting": "locus YJL095W, strain BCK1, active compounds read low", "value": 0.984}, {"measurement": "normalized growth", "setting": "locus YJL115W, strain asf1, active compounds read low", "value": 0.977}, {"measurement": "normalized growth", "setting": "locus YJL129C, strain trk1, active compounds read low", "value": "0.774 (active)"}, {"measurement": "normalized growth", "setting": "locus YJL154C, strain vps35, active compounds read low", "value": 0.996}, {"measurement": "normalized growth", "setting": "locus YJL164C, strain tpk1, active compounds read low", "value": 0.933}, {"measurement": "normalized growth", "setting": "locus YJL166W, strain qcr8, active compounds read low", "value": "0.801 (active)"}, {"measurement": "normalized growth", "setting": "locus YJL187C, strain SWE1, active compounds read low", "value": "0.922 (active)"}, {"measurement": "normalized growth", "setting": "locus YJR066W, strain TOR1, active compounds read low", "value": 0.964}, {"measurement": "normalized growth", "setting": "locus YKL160W, strain elf1, active compounds read low", "value": "0.887 (active)"}, {"measurement": "normalized growth", "setting": "locus YKR026C, strain gcn3, active compounds read low", "value": 0.974}, {"measurement": "normalized growth", "setting": "locus YKR091W, strain srl3, active compounds read low", "value": 0.986}, {"measurement": "normalized growth", "setting": "locus YLL001W, strain dnm1, active compounds read low", "value": 0.922}, {"measurement": "normalized growth", "setting": "locus YLL026W, active compounds read low", "value": 0.968}, {"measurement": "normalized growth", "setting": "locus YLL041C, strain sdh2, active compounds read low", "value": 0.973}, {"measurement": "normalized growth", "setting": "locus YLR027C, strain aat2, active compounds read low", "value": "0.892 (active)"}, {"measurement": "normalized growth", "setting": "locus YLR113W, strain HOG1, active compounds read low", "value": 0.96}, {"measurement": "normalized growth", "setting": "locus YLR221C, strain rsa3, active compounds read low", "value": "0.889 (active)"}, {"measurement": "normalized growth", "setting": "locus YLR258W, strain gsy2, active compounds read low", "value": 0.944}, {"measurement": "normalized growth", "setting": "locus YLR262C, strain YPT6 (second series), active compounds read low", "value": "0.692 (active)"}, {"measurement": "normalized growth", "setting": "locus YLR320W, strain mms22, active compounds read low", "value": "0.635 (active)"}, {"measurement": "normalized growth", "setting": "locus YLR342W, strain FKS1, active compounds read low", "value": "0.904 (active)"}, {"measurement": "normalized growth", "setting": "locus YLR357W, strain rsc2, active compounds read low", "value": 0.924}, {"measurement": "normalized growth", "setting": "locus YLR370C, strain arc18, active compounds read low", "value": "0.862 (active)"}, {"measurement": "normalized growth", "setting": "locus YLR384C, strain iki3, active compounds read low", "value": 0.978}, {"measurement": "normalized growth", "setting": "locus YML120C, strain ndi1, active compounds read low", "value": 0.948}, {"measurement": "normalized growth", "setting": "locus YMR058W, strain fet3, active compounds read low", "value": "0.845 (active)"}, {"measurement": "normalized growth", "setting": "locus YMR125W, strain sto1, active compounds read low", "value": 0.899}, {"measurement": "normalized growth", "setting": "locus YMR129W, active compounds read low", "value": 0.978}, {"measurement": "normalized growth", "setting": "locus YMR205C, strain PFK2, active compounds read low", "value": "0.78 (active)"}, {"measurement": "normalized growth", "setting": "locus YMR231W, strain pep5, active compounds read low", "value": 1.01}, {"measurement": "normalized growth", "setting": "locus YNL071W, strain lat1, active compounds read low", "value": "0.473 (active)"}, {"measurement": "normalized growth", "setting": "locus YNL183C, strain NPR1, active compounds read low", "value": 0.937}, {"measurement": "normalized growth", "setting": "locus YNL209W, strain ssb2, active compounds read low", "value": 0.994}, {"measurement": "normalized growth", "setting": "locus YNL248C, strain rpa49, active compounds read low", "value": 0.997}, {"measurement": "normalized growth", "setting": "locus YNL322C, strain KRE1 (second series), active compounds read low", "value": 0.943}, {"measurement": "normalized growth", "setting": "locus YNR049C, strain mso1, active compounds read low", "value": 0.985}, {"measurement": "normalized growth", "setting": "locus YOR001W, strain rrp6, active compounds read low", "value": 0.962}, {"measurement": "normalized growth", "setting": "locus YOR070C, strain gyp1, active compounds read low", "value": 0.961}, {"measurement": "normalized growth", "setting": "locus YOR080W, strain dia2, active compounds read low", "value": 0.992}, {"measurement": "normalized growth", "setting": "locus YOR083W, strain WHI5, active compounds read low", "value": "0.879 (active)"}, {"measurement": "normalized growth", "setting": "locus YOR106W, strain vam3, active compounds read low", "value": "0.837 (active)"}, {"measurement": "normalized growth", "setting": "locus YOR231W, strain MKK1, active compounds read low", "value": 1.02}, {"measurement": "normalized growth", "setting": "locus YOR265W, strain rbl2, active compounds read low", "value": 0.94}, {"measurement": "normalized growth", "setting": "locus YOR270C, strain vph1, active compounds read low", "value": "0.644 (active)"}, {"measurement": "normalized growth", "setting": "locus YOR290C, strain snf2, active compounds read low", "value": 0.886}, {"measurement": "normalized growth", "setting": "locus YPL051W, strain arl3, active compounds read low", "value": "0.882 (active)"}, {"measurement": "normalized growth", "setting": "locus YPL078C, strain atp4, active compounds read low", "value": "0.791 (active)"}, {"measurement": "normalized growth", "setting": "locus YPL106C, strain sse1, active compounds read low", "value": 0.927}, {"measurement": "normalized growth", "setting": "locus YPL240C, strain hsp82, active compounds read low", "value": 0.966}, {"measurement": "normalized growth", "setting": "locus YPL256C, strain CLN2, active compounds read low", "value": 1.04}]}
